Compound activity deposited in PubChem by several laboratories.
aSyn UTR inh = MLPCN primary screen, SNCA 5' untranslated region | alpha-synuclein 5'UTR reporter, inhibitor activity | inhibition, % (tested at 7.5 µM) | actives 0.82% (n = 300,000) | AID 1813; in the data active = inhibition above about 60%; inconclusive = no clear call, values can overlap the other calls;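 also: H4 neuroglioblastoma cells stably carrying SNCA 5'UTR luciferase fusion; 0% = DMSO wells and 100% = positive control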
KLF5 inh = suppresses KLF5 promoter-driven expression; DLD-1 KLF5 promoter-luciferase reporter, luminescence; inhibition, % at 5 µM; actives 0.23% (n = 290,000);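 active = inhibition above a per-plate limit of that plate's mean compound inhibition plus 3 SD, cut at about 60% in these data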;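 also: 0% = DMSO wells and 100% = LY294002 at 200 µM; higher means less KLF5 promoter-driven luciferase light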
IEC-6 tox = IEC-6 cytotoxicity, counter-screen for KLF5 inhibitors; AID 1825; actives 0.78% (n = 290,000); luminescence viability; inhibition, % at 5 µM; in the data active = inhibition above about 22%;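 also: 0% = plate median of test compound wells and 100% = cytotoxic reference compound wells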
Ba/F3 V617F tox = lowers viability of Ba/F3 cells expressing EpoR and JAK2V617F; ATP luminescence; inhibition, % at 5.6 µM; actives 1.1% (n = 220,000); AID 1446;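 active = inhibition above the campaign mean plus 3 SD over all tested compounds, cut at about 24% in these data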;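 also: cytokine-independent growth of Ba/F3 cells driven by EpoR plus mutant JAK2; 0% = DMSO-treated cells and 100% = JAK inhibitor I control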
APP transl inh = APP translation inhibition; actives 0.82% (n = 190,000); SH-SY5Y APP 5'UTR-luciferase reporter, luminescence; inhibition, % at 2 µM;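 active = inhibition above a set limit, derived from the sample mean plus 3 SD, cut at about 45% in these data; inconclusive = one replicate passes the limit while the other fails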
BaF3 tox = parental Ba/F3 viability inhibition as JAK2V617F counter-screen. CellTiter-Glo ATP luminescence. inhibition, % at 5.6 µM. actives 1.1% (n = 220,000). AID 1486;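 active = inhibition above a per-campaign cutoff, the mean inhibition of all tested compounds plus 3 SD, cut at about 27% in these data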;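 also: 0% = DMSO wells and 100% = JAK Inhibitor I control wells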
* = called active by the depositor. Most compounds without a hit are left out; they make up all but 2.2% or so of the library.

How did Cn1c2c(c(=O)[nH]c1=O)C(c1cccc(O)c1)C1=C(N2)c2ccccc2C1=O (stereo unspecified) do in these assays?
KLF5 inh: 2; IEC-6 tox: 2; Ba/F3 V617F tox: 35*; APP transl inh: 28; BaF3 tox: 16

How did Cc1ccccc1C(=O)O/N=C/c1c(N2CCOCC2)n(C)c2ccccc12 do in these assays?
aSyn UTR inh: 87*; KLF5 inh: -39; IEC-6 tox: -4; Ba/F3 V617F tox: 1; APP transl inh: 30; BaF3 tox: -3

How did CC(=O)Nc1ccc(C(=O)Cn2c3[n+](c4c(F)c(F)ccc42)CCCCC3)cc1 do in these assays?
aSyn UTR inh: 7; KLF5 inh: -27; IEC-6 tox: -3; Ba/F3 V617F tox: -4; APP transl inh: 1; BaF3 tox: 6

How did Cc1ccc(OCCNC(=O)c2ccccc2F)cc1 do in these assays?
aSyn UTR inh: -23; KLF5 inh: 4; IEC-6 tox: 0

Results for CC1(C)CC(=O)C(C(C2=C(O)CC(C)(C)CC2=O)c2ccc(O)c([N+](=O)[O-])c2)=C(O)C1 ?
aSyn UTR inh: 0; KLF5 inh: -19; IEC-6 tox: -5; Ba/F3 V617F tox: 3; APP transl inh: -18; BaF3 tox: 94*

Results for COc1ccccc1CC(=O)NN1C(=O)c2ccccc2C1=O ?
aSyn UTR inh: 17; KLF5 inh: -10; IEC-6 tox: 10; Ba/F3 V617F tox: 5; APP transl inh: -5; BaF3 tox: 35*

How did O=C(Nc1ccccc1C(=O)NCc1cccnc1)c1ccccc1F do in these assays?
aSyn UTR inh: 6; KLF5 inh: -32; IEC-6 tox: -3

Results for O=C(Nc1nc(-c2ccccn2)cs1)c1cccc(-n2cnnn2)c1 ?
aSyn UTR inh: 83*; KLF5 inh: 9; IEC-6 tox: 16; Ba/F3 V617F tox: 53*; BaF3 tox: 63*

How did Cc1ccc2nc(Cl)c(-c3ccccc3)cc2c1 do in these assays?
aSyn UTR inh: 74*

What do the screens show for `Cc1ccc(CSc2nnc(SCC(=O)N/N=C/c3ccccc3OCC(=O)O)s2)cc1`?
aSyn UTR inh: 62*; KLF5 inh: -9; IEC-6 tox: -6; Ba/F3 V617F tox: -3; BaF3 tox: 3

Results for CC(C)Cn1c(N)c(C(=O)COC(=O)CC23CC4CC(CC(C4)C2)C3)c(=O)n(C)c1=O ?
aSyn UTR inh: 14; KLF5 inh: -16; IEC-6 tox: 11; Ba/F3 V617F tox: 36*; APP transl inh: 10; BaF3 tox: 42*

What do the screens show for `Cc1ccc(N(CC(=O)NC(C)C)C(=O)CCC(=O)Nc2nccs2)c(C)c1`?
aSyn UTR inh: 15; KLF5 inh: 15; IEC-6 tox: 2

Results for Cc1cc2oc(=O)cc(Cn3ncc(Cl)c(Cl)c3=O)c2cc1Cl ?
aSyn UTR inh: 3; KLF5 inh: -22; IEC-6 tox: -5; Ba/F3 V617F tox: 1; APP transl inh: 88*; BaF3 tox: 3

Results for NNC(=O)c1cccc(COc2ccc3c(c2)CCC3)c1 ?
aSyn UTR inh: 71*; KLF5 inh: -25; IEC-6 tox: -4; Ba/F3 V617F tox: -4; APP transl inh: -39; BaF3 tox: 3

What do the screens show for `O=C(NCCCN1CCOCC1)c1ccccc1`?
aSyn UTR inh: 11; KLF5 inh: -10; IEC-6 tox: -2; Ba/F3 V617F tox: -3; APP transl inh: -14; BaF3 tox: 40*

How did O[C@@H](c1cc(C(F)(F)F)nc2c(C(F)(F)F)cccc12)[C@H]1CCCCN1 do in these assays?
aSyn UTR inh: 5

What do the screens show for `O=Cc1ccc(Oc2cnccn2)cc1`?
aSyn UTR inh: -17; KLF5 inh: -7; IEC-6 tox: -4; Ba/F3 V617F tox: -2; APP transl inh: 76*; BaF3 tox: -2

How did O=C1CC(c2ccccc2F)c2cc3c(cc2N1)CCC3 (stereo unspecified) do in these assays?
aSyn UTR inh: 65*; KLF5 inh: -8; IEC-6 tox: 16; Ba/F3 V617F tox: 63*; APP transl inh: 64*; BaF3 tox: 77*

How did Cc1csc(NC(=O)c2cn3ccccc3n2)n1 do in these assays?
aSyn UTR inh: 82*; KLF5 inh: 50; IEC-6 tox: 10; Ba/F3 V617F tox: 10; APP transl inh: -68; BaF3 tox: 12

What do the screens show for `O=c1[nH][nH]cc1C=Nc1ccc(Cl)cc1Cl`?
aSyn UTR inh: -53; KLF5 inh: -3; IEC-6 tox: 0; Ba/F3 V617F tox: 4; APP transl inh: 64*; BaF3 tox: 5

Results for CN(C)c1nnnn1-c1ccc(Cl)cc1Cl ?
aSyn UTR inh: -10; KLF5 inh: -7; IEC-6 tox: -2; Ba/F3 V617F tox: 4; APP transl inh: -3; BaF3 tox: 3

What do the screens show for `CCCCCCN1C2=NCCCN2c2ccccc21`?
aSyn UTR inh: 11; KLF5 inh: -11; IEC-6 tox: -4; Ba/F3 V617F tox: -1; BaF3 tox: 2

What do the screens show for `Cc1cc(C(=O)N/N=C/c2cc(N=Nc3ccccc3)ccc2O)n[nH]1`?
aSyn UTR inh: 66*; KLF5 inh: 18; IEC-6 tox: 0; Ba/F3 V617F tox: 5; APP transl inh: 50*; BaF3 tox: 10

How did CCn1c(O)c(N=Nc2ccc3ccccc3n2)c2ccccc21 do in these assays?
aSyn UTR inh: -143; KLF5 inh: -18; IEC-6 tox: 2; Ba/F3 V617F tox: -4; BaF3 tox: 0

How did COc1cccc(OCCNC(=O)c2ccc(C)cc2)c1 do in these assays?
aSyn UTR inh: -25; KLF5 inh: -28; IEC-6 tox: -5

How did COc1ccc(/C=c2/sc3n(c2=O)C(c2ccccc2OC)C2=C(N=3)c3ccccc3CC2)cc1O (stereo unspecified) do in these assays?
aSyn UTR inh: 94*; KLF5 inh: 6; IEC-6 tox: -2; Ba/F3 V617F tox: 11; APP transl inh: 84*; BaF3 tox: 29*

What do the screens show for `Oc1ccc(C2=NNC(c3ccc(O)cc3)=NN2)cc1`?
aSyn UTR inh: -1; KLF5 inh: -25; IEC-6 tox: 0

What do the screens show for `CNC(=O)N(C1=NCCCCC1)c1ccc(Br)cc1`?
aSyn UTR inh: 21; KLF5 inh: -6; IEC-6 tox: -10; Ba/F3 V617F tox: -2; APP transl inh: 45*; BaF3 tox: 4

What do the screens show for `CCC(Oc1ccccc1)C(=O)Nc1ccc(C)c(S(=O)(=O)N2CCOCC2)c1` (stereo unspecified)?
aSyn UTR inh: 10

What do the screens show for `c1ccc(-n2cnc3cc(NCc4ccco4)ccc32)cc1`?
aSyn UTR inh: -161; KLF5 inh: -46; IEC-6 tox: 7; Ba/F3 V617F tox: 5; APP transl inh: -86; BaF3 tox: 13
